According to the supplement of paper PMC6555819:

Columns and labels:
Assay in all cases: PBM binding z-score (relative to random genomic background probes); higher = stronger binding; sequences stand for … in GC…GCGATTGACAGCGTAGAATGAAGG
[1] = test system: FXR:RXRa (NR concentration 270 nM, RXRa partner concentration 90 nM)
How it was run: (§1)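 Random background probes are the reference for binding z-scores. These scores derive from regression-normalized fluorescence on custom Agilent 4×180K protein-binding microarrays incubated 1 h with ligand-free nuclear receptor dimers. Binding was detected with antibodies against each partner (one per run).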

[2] = test system: LXRa:RXRa (NR concentration 270 nM, RXRa partner concentration 90 nM)
How it was run: as §1

[3] = test system: LXRa homodimer (NR concentration 270 nM)
How it was run: as §1

[4] = test system: LXRb:RXRa (NR concentration 270 nM, RXRa partner concentration 90 nM)
How it was run: as §1

[5] = test system: LXRb homodimer (NR concentration 270 nM)
How it was run: as §1

[6] = test system: PPARa:RXRa (NR concentration 270 nM, RXRa partner concentration 90 nM)
How it was run: as §1

[7] = test system: PPARg:RXRa (NR concentration 180 nM, RXRa partner concentration 90 nM)
How it was run: as §1

[8] = test system: PPARg:RXRa 270nM:90nM, anti-RXR (NR concentration 270 nM, RXRa partner concentration 90 nM)
How it was run: as §1

[9] = test system: PPARg:RXRa 30nM:10nM, anti-RXR (NR concentration 30 nM, RXRa partner concentration 10 nM)
How it was run: as §1

[10] = test system: PPARg:RXRa 90nM:30nM, anti-RXR (NR concentration 90 nM, RXRa partner concentration 30 nM)
How it was run: as §1

[11] = test system: PPARg:RXRa DBDmut IVT, anti-RXR (DBD mutation: RXRa K156A/R161A, NR concentration 270 nM, RXRa partner concentration 90 nM)
How it was run: as §1

[12] = test system: PPARg:RXRa IVT, anti-PPARg (NR concentration 270 nM, RXRa partner concentration 90 nM)
How it was run: as §1

[13] = test system: PPARg DBDmut:RXRa IVT, anti-PPARg (DBD mutation: PPARg1 K132A/R137A, NR concentration 270 nM, RXRa partner concentration 90 nM)
How it was run: as §1

[14] = test system: PPARg DBDmut IVT, anti-PPARg (DBD mutation: PPARg1 K132A/R137A, NR concentration 270 nM)
How it was run: as §1

[15] = test system: PPARg homodimer (NR concentration 180 nM)
How it was run: as §1

[16] = test system: PXR:RXRa (NR concentration 270 nM, RXRa partner concentration 90 nM)
How it was run: as §1

[17] = test system: PXR homodimer (NR concentration 270 nM)
How it was run: as §1

[18] = test system: RARa:RXR (NR concentration 270 nM, RXRa partner concentration 90 nM)
How it was run: as §1

[19] = test system: RARa homodimer (NR concentration 270 nM)
How it was run: as §1

[20] = test system: RARb:RXRa (NR concentration 270 nM, RXRa partner concentration 90 nM)
How it was run: as §1

AGTCAAAGTTCAACTAGGTAACGTAAGATATGCT
PBM binding z-score [1]: 7.15 | PBM binding z-score [2]: 6.16 | PBM binding z-score [3]: 4.88 | PBM binding z-score [4]: 4.22 | PBM binding z-score [5]: 1.72 | PBM binding z-score [6]: 5.32 | PBM binding z-score [7]: 7.34 | PBM binding z-score [8]: 6.67 | PBM binding z-score [9]: 4.2 | PBM binding z-score [10]: 6.24 | PBM binding z-score [11]: 1.28 | PBM binding z-score [12]: 4.36 | PBM binding z-score [13]: 2.11 | PBM binding z-score [14]: 1.11 | PBM binding z-score [15]: 3.26 | PBM binding z-score [16]: 5.04 | PBM binding z-score [17]: 3.96 | PBM binding z-score [18]: 4.28 | PBM binding z-score [19]: 2.01 | PBM binding z-score [20]: 5.16

AGTCAAAGTTCACTACGTAACGTAAGATTCAGCT
PBM binding z-score [1]: 5.22 | PBM binding z-score [2]: 4.81 | PBM binding z-score [3]: 2.75 | PBM binding z-score [4]: 3.23 | PBM binding z-score [5]: 1.32 | PBM binding z-score [6]: 3.94 | PBM binding z-score [7]: 5.52 | PBM binding z-score [8]: 5.28 | PBM binding z-score [9]: 2.81 | PBM binding z-score [10]: 4.64 | PBM binding z-score [11]: 0.373 | PBM binding z-score [12]: 1.98 | PBM binding z-score [13]: 1.52 | PBM binding z-score [14]: 1.04 | PBM binding z-score [15]: 1.69 | PBM binding z-score [16]: 3.72 | PBM binding z-score [17]: 2.5 | PBM binding z-score [18]: 2.71 | PBM binding z-score [19]: 1.15 | PBM binding z-score [20]: 4.47

CGCCAAAGTTCAACTAAGGTAACGTAAAGCACGC
PBM binding z-score [1]: 5.71 | PBM binding z-score [2]: 6.43 | PBM binding z-score [3]: 4.61 | PBM binding z-score [4]: 4.35 | PBM binding z-score [5]: 2.19 | PBM binding z-score [6]: 5.16 | PBM binding z-score [7]: 4.03 | PBM binding z-score [8]: 5.02 | PBM binding z-score [9]: 1.67 | PBM binding z-score [10]: 3.91 | PBM binding z-score [11]: 0.771 | PBM binding z-score [12]: 1.55 | PBM binding z-score [13]: 0.546 | PBM binding z-score [14]: 0.253 | PBM binding z-score [15]: 3.81 | PBM binding z-score [16]: 5.66 | PBM binding z-score [17]: 5.04 | PBM binding z-score [18]: 4.28 | PBM binding z-score [19]: 2.96 | PBM binding z-score [20]: 5.16

TGTCAAAGTTCAAAGGTAACGTCAGTATCCACAC
PBM binding z-score [1]: 7.51 | PBM binding z-score [2]: 6.72 | PBM binding z-score [3]: 4.98 | PBM binding z-score [4]: 4.84 | PBM binding z-score [5]: 1.79 | PBM binding z-score [6]: 5.79 | PBM binding z-score [7]: 8.85 | PBM binding z-score [8]: 7.88 | PBM binding z-score [9]: 5.71 | PBM binding z-score [10]: 7.79 | PBM binding z-score [11]: 0.357 | PBM binding z-score [12]: 4.74 | PBM binding z-score [13]: 1.94 | PBM binding z-score [14]: 1.89 | PBM binding z-score [15]: 4.29 | PBM binding z-score [16]: 5.89 | PBM binding z-score [17]: 3.43 | PBM binding z-score [18]: 6.36 | PBM binding z-score [19]: 0.737 | PBM binding z-score [20]: 5.36

GTTATTAGTTGAAAGGGCAACCGAATGATTCTCG
PBM binding z-score [1]: 1.4 | PBM binding z-score [2]: 1.73 | PBM binding z-score [3]: 1.19 | PBM binding z-score [4]: 1.56 | PBM binding z-score [5]: 1.28 | PBM binding z-score [6]: 3.14 | PBM binding z-score [7]: 3.9 | PBM binding z-score [8]: 5.52 | PBM binding z-score [9]: 3.84 | PBM binding z-score [10]: 5.47 | PBM binding z-score [11]: 1.31 | PBM binding z-score [12]: 1.82 | PBM binding z-score [13]: 1.34 | PBM binding z-score [14]: 1.6 | PBM binding z-score [15]: 3.38 | PBM binding z-score [16]: 1.26 | PBM binding z-score [17]: 1.4 | PBM binding z-score [18]: 1.87 | PBM binding z-score [19]: 3.11 | PBM binding z-score [20]: 2.55

TCTTGTGGATCAACAGGAGGTTAAGAAAGATCGA
PBM binding z-score [1]: 0.0119 | PBM binding z-score [2]: 1.31 | PBM binding z-score [3]: -0.115 | PBM binding z-score [4]: 0.808 | PBM binding z-score [5]: -0.625 | PBM binding z-score [6]: 1.19 | PBM binding z-score [7]: 0.00768 | PBM binding z-score [8]: 1.18 | PBM binding z-score [9]: 2.49 | PBM binding z-score [10]: 1.87 | PBM binding z-score [11]: 1.35 | PBM binding z-score [12]: 0.812 | PBM binding z-score [13]: 0.186 | PBM binding z-score [14]: 1.07 | PBM binding z-score [15]: 0.476 | PBM binding z-score [16]: 0.621 | PBM binding z-score [17]: -0.304 | PBM binding z-score [18]: 0.932 | PBM binding z-score [19]: -0.244 | PBM binding z-score [20]: 0.59

ATATGTAAGTTAAGGGTCATTCAGGTTGGTTCGC
PBM binding z-score [1]: 4.42 | PBM binding z-score [2]: 4.64 | PBM binding z-score [3]: 3.27 | PBM binding z-score [4]: 4.11 | PBM binding z-score [5]: 1.56 | PBM binding z-score [6]: 5.03 | PBM binding z-score [7]: 6.82 | PBM binding z-score [8]: 7.16 | PBM binding z-score [9]: 6.71 | PBM binding z-score [10]: 7.81 | PBM binding z-score [11]: 1.13 | PBM binding z-score [12]: 3.7 | PBM binding z-score [13]: 1.79 | PBM binding z-score [14]: 1.39 | PBM binding z-score [15]: 4.41 | PBM binding z-score [16]: 5.17 | PBM binding z-score [17]: 2.93 | PBM binding z-score [18]: 4.86 | PBM binding z-score [19]: 1.97 | PBM binding z-score [20]: 3.42
